# IP6K1 inhibitor: Primary qHTS assay for small molecule inhibitors of Inositol hexaphosphate kinase 1 (IP6K1); IP6K1 kinase, ADP-Glo luminescence, 2 h; active compounds read low; 140,000 compounds, 0.81% hits; Inositol hexakisphosphate kinase 1 (Homo sapiens), Q92551; activity change, % (series mostly up to about 58 µM); AID 1645851, 2021; in the data active = activity change below about -25%; note: % is set by controls: 0 for no effect and ±100 for the full control effect
# Target sequence (Q92551 whole entry, looked up): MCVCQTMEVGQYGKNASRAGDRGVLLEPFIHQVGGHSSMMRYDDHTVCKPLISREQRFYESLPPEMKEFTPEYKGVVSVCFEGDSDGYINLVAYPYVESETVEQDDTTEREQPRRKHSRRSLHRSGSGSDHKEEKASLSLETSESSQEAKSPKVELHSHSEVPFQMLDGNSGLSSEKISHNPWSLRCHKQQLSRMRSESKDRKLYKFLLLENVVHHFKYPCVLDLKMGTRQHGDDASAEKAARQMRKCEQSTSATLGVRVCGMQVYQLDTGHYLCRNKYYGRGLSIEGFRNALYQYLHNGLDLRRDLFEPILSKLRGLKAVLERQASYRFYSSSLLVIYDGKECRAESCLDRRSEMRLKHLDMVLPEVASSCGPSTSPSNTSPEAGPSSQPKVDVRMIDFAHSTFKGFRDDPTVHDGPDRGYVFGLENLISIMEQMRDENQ
#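 ADP-Glo luminescence measures ADP made by human IP6K1 during a 2 h RT reaction with ATP/IP6 (mix at 1.3 mM/130 uM); top library doses 57.5 and 19.1 uM final.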
# KDM5B inhibitor: Primary screen for KDM5B Histone Demethylases FDH-coupled qHTS. 220,000 compounds, 2.6% hits. AID 1347165, 2019. KDM5B demethylase, FDH-coupled NADH fluorescence (FDH is formaldehyde dehydrogenase). Lysine-specific demethylase 5B (Homo sapiens), Q9UGL1. Potency, µM (top dose mostly 57.7 µM), usual class: inhibitors; note: potency is the fitted concentration of half-maximal effect; 0% is about no effect; nearly all actives have a fitted effect of over 70% in size
#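 Measured: NADH fluorescence change, 30 min, RT. System: KDM5BΔAP 200 nM final, H3K4me3 peptide, α-KG, Fe(II), ascorbate, NAD⁺ plus FDH, pH 7.5 HEPES. Compounds: titrated, 10 min pre-incubation with enzyme.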
# SNCA expr inhib: Primary qHTS assay for inhibitors of alpha-synuclein gene (SNCA) expression | HEK-293 SNCA-luciferase knock-in, luminescence, 24 h | Potency, µM (top dose mostly 57.2 µM), without a hit: at the top dose activity change, negative = inhibition, most hits filed as inhibitors | 140,000 compounds, 0.17% hits | AID 1671194, 2021;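 note: potency is the fitted concentration of half-maximal effect; plate controls were DMSO cells for no effect and cell-free wells for full effect; nearly all actives have a fitted effect of over 45% in size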
# SNCA viab count: GF-AFC viability counterscreen for inhibitors of alpha-synuclein gene (SNCA) expression | Potency, µM (top dose mostly 57.1 µM), for the others: at the highest dose activity change, negative = cytotoxicity, most hits filed as cytotoxic | 150,000 compounds, 0.12% hits | HEK-293-SNCA-luc viability, GF-AFC fluorescence, 24 h;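 note: potency is the fitted concentration of half-maximal effect; 0% = DMSO-treated cells and -100% = medium-only wells without cells; nearly all actives have a fitted effect of over 30% in size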
#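 Cytotoxicity counterscreen: after 24 h compound treatment of genome-edited SNCA-luciferase HEK-293 cells, live-cell protease substrate GF-AFC read by fluorescence after 30 min; activity scaled between DMSO (0%) and medium-only (-100%), curves Hill-fitted.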
# Numbers without * were called inactive; i = inactive; ? = inconclusive; . = no result given; [ ] = remark or other dose. Sampled rows, rich in hits. Any-hit rate of the full collection: about 2.9%. Unless noted, calls come from the whole dose curve; as a rule, active = well fitted curve in the direction sought with a large enough effect; inconclusive = small, poorly fitted or top-dose-only effect, or another doubt; inactive = no such curve, though single readings can be large; an effect the other way counts as inactive or inconclusive.
SMILES,IP6K1 inhibitor,KDM5B inhibitor,SNCA expr inhib,SNCA viab count
CN1CC(=O)N(C2CCNC2)Cc2c(NCC3CC3)ncnc21 (centres undefined),-2,89µM*,-16%,-1%
COc1cccc(C(=O)NCCn2ccn3nc(-c4ccc(C)c(C)c4)cc3c2=O)c1,-12,i,103%,-12%
COc1ccc(C(=O)NCc2nnc3cc(-c4nc(C(C)C)no4)ccn23)cc1F,33,10µM*,1%,3%
CCN(CC)C(=O)CC1COc2ccc(C(=O)NCCOC)cc2N1C (centres undefined),13,28µM*,-10%,2%
Cc1cc(C)c(CNC(=O)c2cc(-c3ccc(CO)cc3)cc3c2OCCN3C)c(=O)[nH]1,-2,32µM*,0%[87.6 µM],-17%[87.6 µM]
Cc1ccc(-n2nc3c(=O)n(CCCC(=O)NC(C)c4ccccc4)nc(C)c3c2C)cc1 (centres undefined),0,i,28µM*,2%
Cc1nn(-c2ccccc2)c(C)c1CN(C)S(=O)(=O)c1ccc(F)cc1,.,i,.,.
C[C@@H](NC(=O)/C(C#N)=C/c1ccc(O)c(O)c1)c1ccccc1,.,.,9%,-8%
Cc1c(CC(=O)N2CCC(O)(c3ccc(Cl)cc3)CC2)c(=O)oc2cc(O)c(Cl)cc12,.,i,.,.
Cc1cccc(N(Cc2ccccc2)C(=O)c2cnccn2)c1,.,i,.,.
CCCNc1c(NC(=O)NCc2ccc(F)cc2)c(=O)oc2ccccc12,.,i,.,.
Cc1ccc(-c2cc3c(=O)n(CCNC(=O)c4ccc(Cl)cc4)ccn3n2)cc1C,-4,14µM*,17%,-12%
CNC(=O)c1cnn2c1CN(C(=O)c1ccccc1)CC2,8,i,-8%[87.6 µM],-3%[87.6 µM]
COCc1ccc2c(c1)c(OC(C)(C)C(=O)N1CC(O)C1)nn2Cc1ccccc1,-9,?,-17%[87.6 µM],-4%[87.6 µM]
Cc1cccc(-c2nc3cnccn3c2NCCC(=O)N(C)C)c1,-3,32µM*,5%,27%
COc1ccccc1-c1cccc(C(=O)N2CCC[C@H]2C(=O)N2CCCC2)c1,-7,.,2%,-3%[12.5 µM]
Cc1noc(-c2ccccc2OC2CCN(S(C)(=O)=O)C2)n1 (centres undefined),18,22µM*,?,10%
O=C1CCN(S(=O)(=O)c2ccccc2)CCCN(C(=O)NCCc2ccccc2)CCN1,5,i,3%,9%
CC(OC(=O)c1nn(C)c(=O)c2ccccc12)C(=O)Nc1cccc(C(F)(F)F)c1 (centres undefined),.,i,.,.
COc1ccc(OC)c(CCNC(=O)c2ccc(N3C(=O)CCS3(=O)=O)cc2Cl)c1,.,i,.,.
COC(=O)c1ccc2nc(CO[C@H]3CN(C(=O)C4CCOCC4)C[C@H]3F)[nH]c2c1,-5,i,-7%[87.6 µM],4%[87.6 µM]
Cc1ccc(S(=O)(=O)N2CCC(CC(=O)NCc3ccccc3)C2)cc1C (centres undefined),-2,i,-21%,-12%[12.5 µM]
Cc1noc(-c2ccn3c(CNC(=O)COc4ccc(F)cc4)nnc3c2)n1,4,13µM*,-5%,-11%
COc1ccc(-c2ccc3c(c2)C(=O)N2CCN(C(=O)c4cccc(F)c4)C[C@@H]2C(=O)N3)cc1,3,18µM*,28%,-6%
O=C(N[C@@H]1CCOC[C@H]1O)c1cnn2cc(CCO)cnc12,-8,28µM*,-19%,5%
SMILES,IP6K1 inhibitor,KDM5B inhibitor,SNCA expr inhib,SNCA viab count
COCC(=O)NC[C@@H]1C=C(C)[C@H](CC(=O)N2CCN(c3ccccn3)CC2)C[C@H]1C(C)C,13,32µM*,-10%,-9%
O=C(c1ccco1)N1CC(Oc2ccccc2-c2nc(-c3cnccn3)no2)C1,20,.,4%,-17%
COc1ccc(-c2nc(C)nc3c2CCN(Cc2ccnn2C)CC3)cc1,1,20µM*,-4%,-13%
O=C(N[C@@H]1CN(C(=O)Nc2ccc(F)cc2)CCC[C@H]1O)c1ccc(OCCN2CCCC2)cc1,9,28µM*,14%,2%
C=CCNC(=O)N[C@H]1CO[C@H]2[C@@H]1OC[C@@H]2Nc1nccc(-c2ccc(OC)cc2)n1,-6,35µM*,?,-5%[87.6 µM]
CC1CN(C(=O)c2csc(-c3ccc(C(F)(F)F)cc3)n2)CCCO1 (centres undefined),-19,i,4%,-3%
O=C(NCCc1ccccc1)C1CCN(c2nc3ccccc3nc2C(F)(F)F)CC1,-1,i,2%,7%
COCCNC(=O)c1c(C)sc2ccn(Cc3ccc(F)cc3)c(=O)c12,0,i,-11%,4%
CC(=O)Nc1ccc(CN2CCn3c(nnc3C3CCNCC3)C2)cc1,4,13µM*,-1%[87.6 µM],-28%[87.6 µM]
O=C(NCc1cccs1)C1CCN(c2nc3ncccc3o2)CC1,-1,32µM*,12%[87.6 µM],7%[87.6 µM]
O=c1ncn(Cc2ccccc2)c2ccc(-c3ccsc3)nc12,2,35µM*,6%[87.6 µM],2%[87.6 µM]
Cc1nc(CCC(=O)NCc2cc(Cl)cc3c(C)c(-c4ccccc4)[nH]c23)n[nH]1,-14,25µM*,20%,-1%
CCN1C(=O)CCN(Cc2ccc(C#N)cc2)CC12CCOCC2,-7,i,-1%,?
CC(=O)NNC(=S)Nc1cc(C)cc(C)c1,.,i,.,.
Cc1cn2nc(C(=O)N3CCCC3)cc2c(N2CCSCC2)n1,-8,28µM*,13%,10%
CN(c1ccccc1)c1ccc2nnc(-c3cc(C(=O)Nc4ccccn4)ccn3)n2n1,-13,11µM*,-8%[87.6 µM],-19%[87.6 µM]
CC(C)OC(=O)N1CCC(COc2cnc3c(ccn3CC(N)=O)c2)CC1,-8,40µM*,21%[87.6 µM],3%[87.6 µM]
COc1ccc(Cc2nc3nccc(-c4ccc(OC)c(OC)c4)n3n2)cc1,-3,20µM*,38%,1%
CCOC(=O)C(NC(=O)COc1cc(C)cc(C)c1)C(=O)OCC,.,i,.,.
COc1ccc(C(C)NC(=O)c2cc3c(N4CCSCC4)nc(C)cn3n2)cc1OC (centres undefined),6,6.3µM*,?,4%
CC(C)(C)c1ccc(NC(=O)O[C@@H]2CO[C@H]3[C@@H]2OC[C@@H]3Nc2nccc(-c3ccc(-c4ccccc4)cc3)n2)cc1,12,i,-30%,-17%
CCc1n[nH]c(CC2CCN(C(=O)c3ccccc3)CC2)n1,-16,22µM*,?,4%
CC(C)OC(=O)c1ccc(NC(=O)C2=Cc3cc(Br)ccc3OC=C2)cc1,.,i,.,.
CC(=O)N1CCN(C(=O)c2cnc(N)nc2-c2ccccc2)CC(O)C1 (centres undefined),5,25µM*,-19%,5%
COCCNC(=O)c1ccc2c(c1)N(C)C(CC(=O)Nc1ccccc1)CO2 (centres undefined),8,32µM*,1%,-1%
COc1ncccc1-c1cnc2[nH]cc(CC(=O)N3CCOCC3)c2c1,-13,35µM*,29%[87.6 µM],-6%[87.6 µM]
COc1ccc(-c2nccn3cc(C(=O)NCCc4cccnc4)nc23)cc1,13,28µM*,-18%,-19%
